Screening data as filed in PubChem BioAssay.
JMJD2E inh = qHTS Assay for Inhibitors of Human Jumonji Domain Containing 2E (JMJD2E); Lysine-specific demethylase 4E (Homo sapiens), B2RXH2; JMJD2E catalytic domain, FDH-coupled NADH fluorescence (FDH is formaldehyde dehydrogenase); Potency, µM (top dose mostly 57.1 µM), without a hit: at the highest dose activity change, negative = inhibition, most hits filed as inhibitors; 230,000 compounds, 1.6% hits; AID 2147, 2009; active = well fitted inhibition curve with a large enough effect, not every such curve was filed as active; inconclusive = small, poorly fitted or top-dose-only effect, or another doubt; inactive = no such curve, though single readings can be large or run the other way;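 also: 0% = wells with enzyme and -100% = buffer wells without enzyme; nearly all actives have a fitted effect of over 50% in size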
TR SRC2 fluor cs = Total Fluorescence Counterscreen for Inhibitors of the Interaction of Thyroid Hormone Receptor and Steroid Receptor Coregulator 2 | Potency, µM (highest dose often 106 µM), for inactives: at the highest dose fluorescence change, negative = quenching | TRb/SRC2 Texas Red total fluorescence interference | 280,000 compounds, 0.29% hits | AID 1479, 2009; active = well fitted curve in either direction with a large enough effect; inconclusive = small, poorly fitted or top-dose-only effect
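Human TRb ligand-binding domain at 0.6 uM with 20 nM Texas Red SRC2 peptide in Tris buffer containing 1 uM T3 and 5% DMSO, incubated with compound 5 h at ambient temperature. Total fluorescence (555/632 nm) calculated as parallel + 2 × perpendicular.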
Tau fibril ThT = qHTS for Inhibitors of Tau Fibril Formation, Thioflavin T Binding. recombinant tau K18 P301L, heparin-induced fibrillization, ThT fluorescence. Potency, µM (series often up to 57.4 µM), without a hit: at the top dose activity, negative = inhibition, most hits filed as inhibitors. 270,000 compounds, 2.1% hits. AID 1460, 2008; also: nearly all actives have a fitted effect of over 55% in size
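Recombinant human tau K18 fragment […] carrying P301L, 15 uM unlabeled plus 0.24 uM Alexa 594-labeled, was fibrillized with 20 uM heparin in 100 mM sodium acetate pH 7 for 6 hr at 37 C; 30 uM ThT fluorescence read after 1 hr.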
TRb-SRC2 inh = qHTS for Inhibitors of the Interaction of Thyroid Hormone Receptor and Steroid Receptor Coregulator 2 | TRbeta-SRC2 peptide binding, fluorescence polarization; receptor liganded with 1 µM T3 | 280,000 compounds, 0.065% hits | Potency, µM (doses to about 106 µM), inactives show at the top dose activity change, negative = inhibition, most hits filed as inhibitors;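 also: plate controls were bound peptide for no effect and peptide without receptor for full effect; nearly all actives have a fitted effect of over 50% in size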
Target sequence (P10828 whole entry, looked up): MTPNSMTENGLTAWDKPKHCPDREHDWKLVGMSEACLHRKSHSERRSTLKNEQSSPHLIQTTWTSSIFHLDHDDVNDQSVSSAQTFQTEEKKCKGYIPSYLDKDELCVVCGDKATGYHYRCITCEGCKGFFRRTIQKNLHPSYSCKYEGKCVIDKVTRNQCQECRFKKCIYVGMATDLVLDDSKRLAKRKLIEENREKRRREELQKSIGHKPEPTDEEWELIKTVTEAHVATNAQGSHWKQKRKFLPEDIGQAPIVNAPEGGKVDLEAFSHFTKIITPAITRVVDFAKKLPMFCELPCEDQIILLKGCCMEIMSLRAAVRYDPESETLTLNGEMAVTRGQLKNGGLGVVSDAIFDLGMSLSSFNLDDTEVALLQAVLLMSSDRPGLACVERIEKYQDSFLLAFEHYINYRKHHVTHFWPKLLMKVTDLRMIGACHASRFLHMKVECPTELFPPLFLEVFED
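Polarization signal, normalized between peptide-alone and full complex controls, measured compound effects on T3-liganded human TRb LBD (0.6 uM) binding 20 nM Texas Red SRC2 peptide after 5 hr.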
Tau FP inhib = qHTS for Inhibitors of Tau Fibril Formation, Fluorescence Polarization; Microtubule-associated protein tau (Homo sapiens), P10636; K18 P301L tau heparin fibrillization, Alexa594 FP, 6 h; Potency, µM (doses to about 57.7 µM), for the others: at the top dose activity, negative = inhibition, hits mostly inhibitors; 280,000 compounds, 0.39% hits; AID 1468, 2008; also: nearly all actives have a fitted effect of over 55% in size
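Steps: dispense K18 P301L tau (15 uM plus 0.24 uM Alexa 594 tracer, final) in pH 7 sodium acetate; add compound; add heparin (20 uM final); incubate 6 hr, 37 C; add ThT (30 uM final); after 1 hr ambient, read FP.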
Tau fluor cs = Counterscreen qHTS for Inhibitors of Tau Fibril Formation, Fluorescence Polarization. tau K18 P301L (four-repeat tau fragment) Alexa594 fluorescence, heparin fibrillization. Potency, µM (top dose mostly 57.7 µM), inactives show at the top dose activity change, negative = decrease. 280,000 compounds, 0.93% hits. AID 1463, 2008; also: nearly all actives have a fitted effect of over 55% in size
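Human K18 P301L tau (15 uM unlabeled plus 0.24 uM Alexa 594-labeled, final) in 100 mM sodium acetate pH 7 was mixed with compound and 20 uM heparin and incubated 6 hr at 37 C.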
* = called active by the depositor; [ ] = another dose, or the depositor's remark. Compounds with a hit are over-represented: about 3.5% of the library has one in this group of screens. Unless noted, calls follow the shape of the dose curve; as a rule, active = well fitted curve in the direction sought with a large enough effect; inconclusive = small, poorly fitted or top-dose-only effect, or another doubt; inactive = no such curve, though single readings can be large; an effect the other way counts as inactive or inconclusive. Unless noted, % is scaled to controls: 0 for no effect and ±100 for the full control effect; potency is read from the fitted curve at half-maximal effect.

`O=C(OCc1cc(=O)n2nc(C3CC3)sc2n1)c1ccc(F)cc1` gave TR SRC2 fluor cs -2%, Tau fibril ThT -13%, TRb-SRC2 inh -6%, Tau FP inhib -2% and Tau fluor cs -1%.
`COCCNC(=O)C(c1ccc(O)cc1)N(C(=O)CCC(=O)Nc1nccs1)c1cccc(C)c1` (configuration not stated) gave JMJD2E inh -7%, TR SRC2 fluor cs 2%, Tau fibril ThT -15%, TRb-SRC2 inh 0%, Tau FP inhib -8% and Tau fluor cs -18%.
`CC(=O)Nc1ccc(/C=C/c2ccc3c([N+](=O)[O-])cccc3n2)cc1` gave JMJD2E inh -1%, TR SRC2 fluor cs -1%, Tau fibril ThT 1.4µM*, TRb-SRC2 inh -3%, Tau FP inhib 14% and Tau fluor cs -11%.
Cc1nc(S/C(=C/c2ccc(-c3cccc(Cl)c3)o2)C(=O)O)n[nH]1 was read as JMJD2E inh 3%, TR SRC2 fluor cs -5%, Tau fibril ThT 2.8µM*, TRb-SRC2 inh 3%, Tau FP inhib -4% and Tau fluor cs -25%.
Screening Cc1nc(N=Nc2cc([N+](=O)[O-])ccc2Cl)c(COP(=O)(O)O)c(C=O)c1O returned TR SRC2 fluor cs inconclusive and TRb-SRC2 inh 5%.
CC(=O)Oc1ccc2oc(/C=C/N(C)C)c([N+](=O)[O-])c2c1 was read as JMJD2E inh -5%, TR SRC2 fluor cs -3%, Tau fibril ThT 28µM*, TRb-SRC2 inh 6%, Tau FP inhib 10% and Tau fluor cs -16%.
Screening O=c1[nH]c2ccccc2c(O)c1O returned JMJD2E inh inconclusive, TR SRC2 fluor cs 1%, Tau fibril ThT 3.2µM*, TRb-SRC2 inh 0%, Tau FP inhib 7.1µM* and Tau fluor cs -23%.
C=CCc1cccc(/C=N/NC(=O)CCCNc2ccc(C)cc2)c1O was read as JMJD2E inh inconclusive, TR SRC2 fluor cs 1%, Tau fibril ThT inconclusive, TRb-SRC2 inh -5%, Tau FP inhib 11% and Tau fluor cs 11µM*[quencher].
Brc1ccc(-c2csc(N3CCC(c4ccccc4)C3)n2)cc1 (configuration not stated) was read as JMJD2E inh -1%, TR SRC2 fluor cs -1%, Tau fibril ThT inconclusive, TRb-SRC2 inh -3%, Tau FP inhib 2% and Tau fluor cs -19%.
Screening O=C(NCCNc1ccc([N+](=O)[O-])cc1)c1ccc(Cl)cc1 returned JMJD2E inh 9%, TR SRC2 fluor cs 0%, Tau fibril ThT 8.9µM*, TRb-SRC2 inh -2%, Tau FP inhib -1% and Tau fluor cs -29%.
For Cc1c(C2=CCN(S(=O)(=O)c3ccc(Br)cc3)CC2)c2ccccc2n1C the results were JMJD2E inh 16µM*, TR SRC2 fluor cs 28µM*[fluorescent], Tau fibril ThT -7%, TRb-SRC2 inh inconclusive, Tau FP inhib 5% and Tau fluor cs -15%.
Screening CCN(c1ccccc1)S(=O)(=O)c1nnc(NC(=O)COc2ccccc2F)s1 returned TR SRC2 fluor cs -24%, Tau fibril ThT 4.5µM*, TRb-SRC2 inh 5%, Tau FP inhib inconclusive and Tau fluor cs -21%.
For C=CCc1cccc(/C=N/NC(=O)CNc2ccccc2OC)c1O the results were JMJD2E inh inconclusive, TR SRC2 fluor cs -2%, Tau fibril ThT inconclusive, TRb-SRC2 inh 3%, Tau FP inhib inconclusive and Tau fluor cs 16µM*[quencher].
